Assay results as given in PubChem BioAssay (Tox21).
Results filed as inconclusive are left out. The source made the active and inactive calls. Unless noted, the call rests on the fitted dose curve; in most records, active means well fitted curve in the direction sought with a large enough effect in the repeat runs; inconclusive means weak or mixed curves; inactive means no such curve, though single readings can be large; an effect the other way counts as inactive or inconclusive.

Columns and labels:
[1] = qHTS assay to identify aromatase inhibitors - cell viability counter screen (AID 743084);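 further: cells stimulated with testosterone during compound exposure; nearly all actives have a fitted effect of over 55% in size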
[2] = target: Aryl hydrocarbon receptor (Homo sapiens) (UniProt P35869); experiment: qHTS assay to identify small molecule that activate the aryl hydrocarbon receptor (AhR) signaling pathway (AID 743085);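 further: HG2L7.5c1 human HepG2 liver cells with stably integrated DRE-driven firefly reporter; series mostly up to about 70 µM; nearly all actives have a fitted effect of over 15% in size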
Summary of the method: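 HepG2 cells (HG2L7.5c1) stably carrying a firefly luciferase reporter driven by 20 dioxin responsive elements were exposed to compound for 24 h at 37C after a 5 h settling period; luminescence rise (ONE-Glo) indicated activation.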

[3] = qHTS assay to identify small molecule that activate the aryl hydrocarbon receptor (AhR) signaling pathway - cell viability counter screen (AID 743086);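 further: HepG2 liver cells carrying the AhR DRE luciferase reporter; series mostly up to about 70 µM; nearly all actives have a fitted effect of over 45% in size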
Summary of the method: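 HepG2-AhR-luc (HG2L7.5c1) cells, 4000/well, treated 24 h at 37 C with compound; viability measured as CellTiter-Fluor fluorescence after 30 min in the same wells as the luciferase read.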

[4] = qHTS assay to identify small molecule antagonists of the peroxisome proliferator-activated receptor gamma (PPARg) signaling pathway - cell viability counter screen (AID 743194); further: nearly all actives have a fitted effect of over 55% in size
Summary of the method: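 Cytotoxicity counter screen in PPARg-bla HEK293H cells, same wells as reporter assay. Compounds plus 50 nM rosiglitazone (final) for 17 h at 37 C, then viability read by CellTiter-Glo luminescence.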

[5] = qHTS assay for small molecule agonists of the antioxidant response element (ARE) signaling pathway (AID 743202; active means well fitted activation curve with a large enough effect in the signal ratio in the repeat runs, not every such curve was filed as active; the % refers to the signal ratio)
Summary of the method: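 HepG2 ARE-bla reporter line, 2,000 cells/well; 5 h preincubation 37 C/5% CO2; compound (DMSO) 16 h 37 C; B/G FRET substrate 2 h RT; fluorescence intensity.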

[6] = qHTS assay for small molecule agonists of the antioxidant response element (ARE) signaling pathway - cell viability counter screen (AID 743203; calls by dose curve; further: nearly all actives have a fitted effect of over 55% in size)
Summary of the method: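 Viability counter screen: CellTiter-Glo luminescence, read after 30 min at room temperature, in ARE-bla HepG2 wells. Compound exposure lasted 16 h at 37C/5% CO2, following a 5 h pre-incubation of the cells after plating.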

[7] = qHTS assay for small molecule activators of the heat shock response signaling pathway - cell viability counter screen (AID 743209); further: nearly all actives have a fitted effect of over 50% in size
Summary of the method: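 Cytotoxicity counter screen run in the same wells as the heat-shock bla reporter assay: HeLa HSE-bla cells, 5 h compound exposure at 37 C, viability read by CellTiter-Glo luminescence.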

[8] = qHTS assay for small molecule activators of the heat shock response signaling pathway (AID 743210; active means well fitted activation curve with a large enough effect in the signal ratio in the repeat runs, with a control signal flat, not every such curve was filed as active; the % refers to the signal ratio;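 further: HeLa cells with beta-lactamase reporter driven by heat shock elements; series mostly up to about 63 µM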)
Summary of the method: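 Beta-lactamase reporter read-out: FRET substrate fluorescence after 2.5 h at RT, following 5 h compound treatment at 37 C of HeLa cells carrying HSE-driven bla reporter; quantitative HTS format.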

[9] = qHTS assay to identify small molecule agonists of the peroxisome proliferator-activated receptor delta (PPARd) signaling pathway - cell viability counter screen (AID 743211); further: nearly all actives have a fitted effect of over 55% in size
Summary of the method: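 PPARd-bla HEK293H cells (UAS-beta-lactamase reporter) were treated with compounds for 17 h at 37 C. Viability was then read in the same wells by CellTiter-Glo luminescence after 30 min at room temperature.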

[10] = qHTS assay to identify small molecule antagonists of the peroxisome proliferator-activated receptor delta (PPARd) signaling pathway - cell viability counter screen (AID 743213); further: nearly all actives have a fitted effect of over 50% in size
Summary of the method: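 Same-well viability: cells pre-incubated 5 h, dosed with compound plus 300 nM L165041, kept 17 h at 37 C, FRET substrate 2 h RT, then CellTiter-Glo 30 min RT and luminescence.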

[11] = qHTS assay to identify small molecule antagonists of the farnesoid-X-receptor (FXR) signaling pathway - cell viability counter screen (AID 743221; active means well fitted cell-killing curve with a large enough effect in the repeat runs, not every such curve was filed as active; further: nearly all actives have a fitted effect of over 50% in size)
Summary of the method: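 FXR-UAS-bla HEK 293T cells were treated with test compounds plus chenodeoxycholic acid (50 uM final) for 16 h at 37 C. Cell viability in the same wells was then read as CellTiter-Glo luminescence after 30 min at room temperature.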

[12] = target: Vitamin D3 receptor (Homo sapiens) (UniProt P11473); experiment: qHTS assay to identify small molecule agonists of the vitamin D receptor (VDR) signaling pathway (AID 743222; calls by dose curve)
Summary of the method: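 Agonist mode, beta-lactamase reporter: fluorescence from LiveBLAzer B/G FRET substrate (2 h, room temperature) read after 16 h compound treatment at 37 C of VDR-bla cells, which were pre-incubated 4 h after seeding.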

[13] = target: Vitamin D3 receptor (Homo sapiens) (UniProt P11473); experiment: qHTS assay to identify small molecule antagonists of the vitamin D receptor (VDR) signaling pathway (AID 743223; active means well fitted inhibition curve with a large enough effect in the signal ratio in the repeat runs, not every such curve was filed as active; the % refers to the signal ratio)
Summary of the method: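 VDR-bla cells were plated, incubated 4 h at 37C, then given compound and 1alpha,25-dihydroxyvitamin D3 (3 nM final). After 16 h at 37C, LiveBLAzer B/G FRET substrate was added for 2 h at room temperature and fluorescence read.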

[14] = target: Peroxisome proliferator-activated receptor delta (Homo sapiens) (UniProt Q03181); experiment: qHTS assay to identify small molecule agonists of the peroxisome proliferator-activated receptor delta (PPARd) signaling pathway (AID 743212; calls by dose curve)
Summary of the method: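 Read-out: beta-lactamase FRET fluorescence after 2 h room-temperature incubation with LiveBLAzer B/G substrate. Cells were HEK293H carrying a UAS-bla reporter for PPARd, treated at 37 C with DMSO-dissolved compounds.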

[15] = target: Peroxisome proliferator-activated receptor delta (Homo sapiens) (UniProt Q03181); experiment: qHTS assay to identify small molecule antagonists of the peroxisome proliferator-activated receptor delta (PPARd) signaling pathway (AID 743215; active means well fitted inhibition curve with a large enough effect in the signal ratio in the repeat runs, not every such curve was filed as active; the % refers to the signal ratio;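 further: cells stimulated with agonist L165041 at 300 nM final during compound exposure; series mostly up to about 62 µM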)
Summary of the method: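 Agonist L165041 (300 nM final) added with compound to PPARd-bla HEK293H UAS-bla reporter cells; 17 h incubation at 37 C. Read-out: LiveBLAzer FRET substrate, 2 h at room temperature, fluorescence intensity.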

[16] = qHTS assay to identify small molecule agonists of the farnesoid-X-receptor (FXR) signaling pathway - cell viability counter screen (AID 743218); further: nearly all actives have a fitted effect of over 45% in size
Summary of the method: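 Viability counter screen in the same wells: CellTiter-Glo luminescence, 30 min room-temperature incubation, measured after the beta-lactamase read. Cells were GeneBLAzer FXR-UAS-bla HEK 293T, compound-treated 16 h at 37C.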

[17] = target: Bile acid receptor (Homo sapiens) (UniProt Q96RI1); experiment: qHTS assay to identify small molecule antagonists of the farnesoid-X-receptor (FXR) signaling pathway (AID 743217; active means well fitted inhibition curve with a large enough effect in the signal ratio in the repeat runs, not every such curve was filed as active; the % refers to the signal ratio)
Summary of the method: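 Antagonist mode: chenodeoxycholic acid at 50 uM final stimulates a UAS-driven beta-lactamase reporter in HEK 293T FXR-bla cells during 16 h, 37C compound exposure. Read-out is FRET substrate fluorescence after 2 h at room temperature.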

[18] = target: Bile acid receptor (Homo sapiens) (UniProt Q96RI1); experiment: qHTS assay to identify small molecule agonists of the farnesoid-X-receptor (FXR) signaling pathway (AID 743220; active means well fitted activation curve with a large enough effect in the signal ratio in the repeat runs, not every such curve was filed as active; the % refers to the signal ratio)
Summary of the method: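 FXR-UAS-bla HEK 293T cells carrying a UAS-driven beta-lactamase reporter were plated for 5 h at 37C/5% CO2, then exposed to DMSO-dissolved Tox21 10K compounds for 16 h at 37C. A LiveBLAzer B/G FRET substrate was loaded for 2 h at room temperature before fluorescence reading.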

[19] = target: Peroxisome proliferator-activated receptor gamma (Homo sapiens) (UniProt P37231); experiment: qHTS assay to identify small molecule agonists of the peroxisome proliferator-activated receptor gamma (PPARg) signaling pathway (AID 743094; active means well fitted activation curve with a large enough effect in the signal ratio in the repeat runs, not every such curve was filed as active; the % refers to the signal ratio)
Summary of the method: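 Agonist activity was taken from a beta-lactamase reporter (FRET substrate, 1 h at room temperature) in HEK293H cells carrying a PPARg UAS-bla construct. Compounds in DMSO were incubated 17 h at 37C after a 5 h cell pre-incubation.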

[20] = target: Peroxisome proliferator-activated receptor gamma (Homo sapiens) (UniProt P37231); experiment: qHTS assay to identify small molecule antagonists of the peroxisome proliferator-activated receptor gamma (PPARg) signaling pathway (AID 743191; calls by dose curve; further: series mostly up to about 63 µM; nearly all actives have a fitted effect of over 30% in size)
Summary of the method: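 GeneBLAzer PPARg UAS-bla HEK293H cells, 5 h post-plating, exposed to compounds 17 h at 37C. LiveBLAzer B/G FRET substrate added for 1 h at room temperature; beta-lactamase reporter read by fluorescence intensity.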

Measured: Potency

Chain of Aryl hydrocarbon receptor (Homo sapiens) (P35869 whole entry, looked up): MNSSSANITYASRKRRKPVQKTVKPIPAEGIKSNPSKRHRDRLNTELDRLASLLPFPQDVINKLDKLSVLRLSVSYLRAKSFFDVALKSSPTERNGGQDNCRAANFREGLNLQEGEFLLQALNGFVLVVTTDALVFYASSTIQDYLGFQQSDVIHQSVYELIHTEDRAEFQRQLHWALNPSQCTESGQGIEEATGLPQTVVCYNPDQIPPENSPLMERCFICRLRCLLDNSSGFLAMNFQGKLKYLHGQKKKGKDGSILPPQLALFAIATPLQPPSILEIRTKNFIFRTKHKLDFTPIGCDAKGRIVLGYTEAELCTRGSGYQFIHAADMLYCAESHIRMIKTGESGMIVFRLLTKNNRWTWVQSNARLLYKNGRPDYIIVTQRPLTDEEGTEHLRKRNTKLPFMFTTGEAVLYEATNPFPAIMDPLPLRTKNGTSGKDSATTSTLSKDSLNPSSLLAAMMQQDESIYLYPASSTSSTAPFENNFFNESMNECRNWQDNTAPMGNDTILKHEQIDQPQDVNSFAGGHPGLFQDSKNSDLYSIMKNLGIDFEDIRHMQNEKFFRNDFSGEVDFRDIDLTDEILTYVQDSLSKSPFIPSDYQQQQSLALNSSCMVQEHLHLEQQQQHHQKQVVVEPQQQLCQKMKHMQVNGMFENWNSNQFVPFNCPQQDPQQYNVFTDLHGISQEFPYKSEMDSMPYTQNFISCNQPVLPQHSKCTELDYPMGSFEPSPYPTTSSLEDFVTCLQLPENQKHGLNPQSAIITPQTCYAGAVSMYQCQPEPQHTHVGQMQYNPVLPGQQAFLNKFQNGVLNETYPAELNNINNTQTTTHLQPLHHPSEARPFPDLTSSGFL
Chain of Peroxisome proliferator-activated receptor gamma (Homo sapiens) (P37231 whole entry, looked up): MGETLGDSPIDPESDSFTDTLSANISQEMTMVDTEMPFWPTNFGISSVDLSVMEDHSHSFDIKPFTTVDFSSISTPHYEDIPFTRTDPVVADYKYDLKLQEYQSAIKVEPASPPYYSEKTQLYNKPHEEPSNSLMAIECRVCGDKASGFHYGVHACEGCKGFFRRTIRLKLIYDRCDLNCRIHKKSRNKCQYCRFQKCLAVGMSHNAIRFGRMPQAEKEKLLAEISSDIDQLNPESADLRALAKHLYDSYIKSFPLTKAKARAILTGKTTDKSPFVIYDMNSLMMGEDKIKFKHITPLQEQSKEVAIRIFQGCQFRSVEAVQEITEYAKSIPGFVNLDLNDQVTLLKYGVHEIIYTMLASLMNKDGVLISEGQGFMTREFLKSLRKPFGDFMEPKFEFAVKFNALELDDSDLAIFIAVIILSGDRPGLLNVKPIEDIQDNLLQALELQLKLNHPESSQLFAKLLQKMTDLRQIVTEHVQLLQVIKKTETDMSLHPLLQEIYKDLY
Chain of Vitamin D3 receptor (Homo sapiens) (P11473 whole entry, looked up): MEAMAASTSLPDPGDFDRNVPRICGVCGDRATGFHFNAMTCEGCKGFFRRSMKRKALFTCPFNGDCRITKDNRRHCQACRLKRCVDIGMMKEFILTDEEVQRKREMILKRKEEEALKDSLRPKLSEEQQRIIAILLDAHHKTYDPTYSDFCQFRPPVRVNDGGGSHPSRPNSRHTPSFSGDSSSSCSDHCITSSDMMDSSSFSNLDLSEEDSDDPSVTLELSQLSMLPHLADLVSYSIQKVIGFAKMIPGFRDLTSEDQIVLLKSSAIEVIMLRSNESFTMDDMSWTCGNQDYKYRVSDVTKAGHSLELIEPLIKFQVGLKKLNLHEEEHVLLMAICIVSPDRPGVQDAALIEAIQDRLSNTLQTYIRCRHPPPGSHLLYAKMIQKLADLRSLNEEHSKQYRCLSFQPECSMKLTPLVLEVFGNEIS
Chain of Bile acid receptor (Homo sapiens) (Q96RI1 whole entry, looked up): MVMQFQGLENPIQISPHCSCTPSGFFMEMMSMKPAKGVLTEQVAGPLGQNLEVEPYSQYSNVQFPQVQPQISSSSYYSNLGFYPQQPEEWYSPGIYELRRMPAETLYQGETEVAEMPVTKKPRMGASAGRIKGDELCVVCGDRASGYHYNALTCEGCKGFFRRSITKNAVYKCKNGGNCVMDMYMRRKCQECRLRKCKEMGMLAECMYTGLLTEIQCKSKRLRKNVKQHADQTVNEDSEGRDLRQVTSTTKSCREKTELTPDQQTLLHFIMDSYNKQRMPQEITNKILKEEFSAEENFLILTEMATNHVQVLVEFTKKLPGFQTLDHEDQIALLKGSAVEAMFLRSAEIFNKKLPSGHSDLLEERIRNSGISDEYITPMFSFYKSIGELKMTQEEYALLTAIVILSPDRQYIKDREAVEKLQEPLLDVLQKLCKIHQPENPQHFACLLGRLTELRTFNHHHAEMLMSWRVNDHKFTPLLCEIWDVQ
Chain of Peroxisome proliferator-activated receptor delta (Homo sapiens) (Q03181 whole entry, looked up): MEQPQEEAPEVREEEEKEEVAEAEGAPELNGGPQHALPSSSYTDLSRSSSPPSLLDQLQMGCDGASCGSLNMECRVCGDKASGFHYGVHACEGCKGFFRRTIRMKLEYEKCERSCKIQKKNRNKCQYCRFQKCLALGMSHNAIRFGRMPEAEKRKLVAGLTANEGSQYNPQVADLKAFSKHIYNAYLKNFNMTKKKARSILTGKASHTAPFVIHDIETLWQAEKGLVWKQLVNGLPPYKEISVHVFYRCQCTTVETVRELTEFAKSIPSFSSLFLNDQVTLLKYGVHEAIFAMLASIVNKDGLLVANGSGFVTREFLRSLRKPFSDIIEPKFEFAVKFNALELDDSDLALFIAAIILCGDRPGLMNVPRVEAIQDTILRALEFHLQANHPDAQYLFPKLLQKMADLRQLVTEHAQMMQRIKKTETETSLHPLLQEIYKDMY

CC1(C)O[C@@H]2[C@@H](CO[C@@]3(COS(N)(=O)=O)OC(C)(C)O[C@@H]23)O1
not listed: [14] | [15] | [16] | [17] | [18] | [19] | [20]
inactive: all other assays above

NC(=O)N1c2ccccc2C=Cc2ccccc21
not listed: [12] | [13] | [17] | [18] | [19] | [20]
inactive: all other assays above

C=CC(=O)NC(C)(C)CS(=O)(=O)O
not listed: [16] | [17] | [18] | [19] | [20]
inactive: all other assays above

CCOCCO
not listed: [14] | [15] | [19] | [20]
inactive: all other assays above

C[C@]12CC[C@@H]3c4ccc(O)cc4CC[C@H]3[C@@H]1CCC2=O
not listed: [2] | [5] | [12] | [13] | [14] | [15] | [19] | [20]
inactive: all other assays above

c1ccc2[nH]c(-c3cscn3)nc2c1
not listed: [2]
inactive: all other assays above

C=C(C)OC(C)=O
not listed: [14] | [15] | [17] | [18] | [19] | [20]
inactive: all other assays above

O=c1cc[nH]c(=O)[nH]1
not listed: [1] | [2] | [16] | [17] | [18] | [19] | [20]
inactive: all other assays above
